Assay results: article PMC12820563, “FoxP3 forms a head-to-head dimer in vivo and stabilizes its multimerization on adjacent microsatellites”
Over roughly 16,000 sequences, “rpm ratio (pull-down/input)” has its median near 0.94; the highest 2% begin near 1.7. Many of the other results were omitted from the sample, so the highest values are more common in it than they were.

biological target: T1, MBP-FoxP1dN (Mus musculus, UniProt P58462 326-579); test: PD-seq (MBP pull-down with sequencing); 20 mM Tris-HCl pH 7.5, 100 mM NaCl, 1.5 mM MgCl2, 0.4 uM protein, 0.1 uM dsDNA library, 30 min, room temperature, amylose pull-down; high values mean tight binding; settings: protein: recombinant; tags: His6-MBP; chain copies: 2; dsDNA, one strand shown
T1 sequence: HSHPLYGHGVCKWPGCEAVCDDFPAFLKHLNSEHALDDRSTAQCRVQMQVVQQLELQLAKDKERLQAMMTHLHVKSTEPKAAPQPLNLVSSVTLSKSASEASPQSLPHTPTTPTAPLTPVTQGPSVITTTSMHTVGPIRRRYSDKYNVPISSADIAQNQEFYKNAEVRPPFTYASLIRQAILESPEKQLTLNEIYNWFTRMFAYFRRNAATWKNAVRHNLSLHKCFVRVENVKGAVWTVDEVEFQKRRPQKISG
Outline: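 Binding is reads-per-million enrichment of pull-down over input, with replicates pooled. It comes from 30 min room-temperature incubation in Tris pH 7.5 buffer with NaCl and MgCl2 of 0.4 µM His6-MBP-tagged, N-terminally truncated mouse FoxP3 or FoxP1 fragment from E. coli with 0.1 µM Klenow-filled degenerate double-stranded DNA library, followed by amylose resin capture, three washes and Illumina sequencing of the released DNA.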

| Sequence | binding signal |
| --- | --- |
| GATGATTGTTCTCCCAGCTGATGAATTATTGTCGTCGAGTAAACAAATTTTCCTAATCTTTCTGTTCAAGCGCCATCTAC | 1.56 RPM ratio (pull-down/input) |
| GATGATTGTTCTCCCAGCTGATGAATTTTTATATTCGAGTAAACAAATTTTCCTAATCTTTCTGTTCAAGCGCCATCTAC | 1.1 RPM ratio (pull-down/input) |
| GATGATTGTTCTCCCAGCTGATGAATTTGTTGTTTCGAGTAAACAAATTTTCCTAATCTTTCTGTTCAAGCGCCATCTAC | 2.54 RPM ratio (pull-down/input) |
| GATGATTGTTCTCCCAGCTGATGAATTGATGCACTCGAGTAAACAAATTTTCCTAATCTTTCTGTTCAAGCGCCATCTAC | 1.72 RPM ratio (pull-down/input) |
| GATGATTGTTCTCCCAGCTGATGAATTGCGCGAATCGAGTAAACAAATTTTCCTAATCTTTCTGTTCAAGCGCCATCTAC | 1.14 RPM ratio (pull-down/input) |
| GATGATTGTTCTCCCAGCTGATGAATTAAATATGTCGAGTAAACAAATTTTCCTAATCTTTCTGTTCAAGCGCCATCTAC | 1.07 RPM ratio (pull-down/input) |
| GATGATTGTTCTCCCAGCTGATGAATTTTCTGGCTCGAGTAAACAAATTTTCCTAATCTTTCTGTTCAAGCGCCATCTAC | 0.777 RPM ratio (pull-down/input) |
| GATGATTGTTCTCCCAGCTGATGAATTTATTTTATCGAGTAAACAAATTTTCCTAATCTTTCTGTTCAAGCGCCATCTAC | 1.46 RPM ratio (pull-down/input) |
| GATGATTGTTCTCCCAGCTGATGAATTTTCTAATTCGAGTAAACAAATTTTCCTAATCTTTCTGTTCAAGCGCCATCTAC | 1.05 RPM ratio (pull-down/input) |
| GATGATTGTTCTCCCAGCTGATGAATTCTTGCTGTCGAGTAAACAAATTTTCCTAATCTTTCTGTTCAAGCGCCATCTAC | 1.45 RPM ratio (pull-down/input) |
| GATGATTGTTCTCCCAGCTGATGAATTGAATGGTTCGAGTAAACAAATTTTCCTAATCTTTCTGTTCAAGCGCCATCTAC | 0.852 RPM ratio (pull-down/input) |
| GATGATTGTTCTCCCAGCTGATGAATTTTGTTGTTCGAGTAAACAAATTTTCCTAATCTTTCTGTTCAAGCGCCATCTAC | 2.84 RPM ratio (pull-down/input) |
| GATGATTGTTCTCCCAGCTGATGAATTGGTTTTATCGAGTAAACAAATTTTCCTAATCTTTCTGTTCAAGCGCCATCTAC | 1.14 RPM ratio (pull-down/input) |
| GATGATTGTTCTCCCAGCTGATGAATTTATCGCTTCGAGTAAACAAATTTTCCTAATCTTTCTGTTCAAGCGCCATCTAC | 1.1 RPM ratio (pull-down/input) |
| GATGATTGTTCTCCCAGCTGATGAATTATGTTGATCGAGTAAACAAATTTTCCTAATCTTTCTGTTCAAGCGCCATCTAC | 2.81 RPM ratio (pull-down/input) |
| GATGATTGTTCTCCCAGCTGATGAATTTCAATAATCGAGTAAACAAATTTTCCTAATCTTTCTGTTCAAGCGCCATCTAC | 1.31 RPM ratio (pull-down/input) |

| Sequence | binding signal |
| --- | --- |
| GATGATTGTTCTCCCAGCTGATGAATTTGTAATTTCGAGTAAACAAATTTTCCTAATCTTTCTGTTCAAGCGCCATCTAC | 1.31 RPM ratio (pull-down/input) |
| GATGATTGTTCTCCCAGCTGATGAATTCTGTGTATCGAGTAAACAAATTTTCCTAATCTTTCTGTTCAAGCGCCATCTAC | 1.79 RPM ratio (pull-down/input) |
| GATGATTGTTCTCCCAGCTGATGAATTATTACTATCGAGTAAACAAATTTTCCTAATCTTTCTGTTCAAGCGCCATCTAC | 1.21 RPM ratio (pull-down/input) |
| GATGATTGTTCTCCCAGCTGATGAATTTTTTACTTCGAGTAAACAAATTTTCCTAATCTTTCTGTTCAAGCGCCATCTAC | 1.05 RPM ratio (pull-down/input) |
| GATGATTGTTCTCCCAGCTGATGAATTGCCAATTTCGAGTAAACAAATTTTCCTAATCTTTCTGTTCAAGCGCCATCTAC | 1.04 RPM ratio (pull-down/input) |
| GATGATTGTTCTCCCAGCTGATGAATTCTTTTTTTCGAGTAAACAAATTTTCCTAATCTTTCTGTTCAAGCGCCATCTAC | 1.07 RPM ratio (pull-down/input) |
| GATGATTGTTCTCCCAGCTGATGAATTCAGTCGTTCGAGTAAACAAATTTTCCTAATCTTTCTGTTCAAGCGCCATCTAC | 0.873 RPM ratio (pull-down/input) |
| GATGATTGTTCTCCCAGCTGATGAATTATAATCTTCGAGTAAACAAATTTTCCTAATCTTTCTGTTCAAGCGCCATCTAC | 0.909 RPM ratio (pull-down/input) |
| GATGATTGTTCTCCCAGCTGATGAATTACAAATGTCGAGTAAACAAATTTTCCTAATCTTTCTGTTCAAGCGCCATCTAC | 1.44 RPM ratio (pull-down/input) |
| GATGATTGTTCTCCCAGCTGATGAATTACTCGTCTCGAGTAAACAAATTTTCCTAATCTTTCTGTTCAAGCGCCATCTAC | 0.904 RPM ratio (pull-down/input) |
| GATGATTGTTCTCCCAGCTGATGAATTCTTTGTATCGAGTAAACAAATTTTCCTAATCTTTCTGTTCAAGCGCCATCTAC | 1.21 RPM ratio (pull-down/input) |
| GATGATTGTTCTCCCAGCTGATGAATTTTTTTAGTCGAGTAAACAAATTTTCCTAATCTTTCTGTTCAAGCGCCATCTAC | 1.05 RPM ratio (pull-down/input) |
| GATGATTGTTCTCCCAGCTGATGAATTCTTTACGTCGAGTAAACAAATTTTCCTAATCTTTCTGTTCAAGCGCCATCTAC | 0.992 RPM ratio (pull-down/input) |
| GATGATTGTTCTCCCAGCTGATGAATTTGGTATATCGAGTAAACAAATTTTCCTAATCTTTCTGTTCAAGCGCCATCTAC | 1.23 RPM ratio (pull-down/input) |
| GATGATTGTTCTCCCAGCTGATGAATTGTCACGGTCGAGTAAACAAATTTTCCTAATCTTTCTGTTCAAGCGCCATCTAC | 0.924 RPM ratio (pull-down/input) |
| GATGATTGTTCTCCCAGCTGATGAATTTTGTTAGTCGAGTAAACAAATTTTCCTAATCTTTCTGTTCAAGCGCCATCTAC | 1.82 RPM ratio (pull-down/input) |
